High-throughput results as filed in PubChem.
GDH-TPI counter – inhibits GDH-TPI coupling enzymes, artifact for Mtb FBA screen; GDH-TPI coupled enzyme counterscreen, NADH absorbance; inhibition, % at 4.8 µM; 360,000 compounds, 1.2% hits;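 note: 0% = DMSO wells and 100% = wells lacking the enzyme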
RecA intein inh – inhibitors of M. tuberculosis RecA intein splicing; inhibition, % (concentration not given with the values); cell-free RecA intein splicing, fluorescence; AID 2221; 290,000 compounds, 0.75% hits; in the data active = inhibition above about 30%; inconclusive = no clear call, values can overlap the other calls;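 note: 0% = vehicle wells and 100% = reference inhibitor control wells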
Target sequence (P9WHJ3 whole entry, looked up): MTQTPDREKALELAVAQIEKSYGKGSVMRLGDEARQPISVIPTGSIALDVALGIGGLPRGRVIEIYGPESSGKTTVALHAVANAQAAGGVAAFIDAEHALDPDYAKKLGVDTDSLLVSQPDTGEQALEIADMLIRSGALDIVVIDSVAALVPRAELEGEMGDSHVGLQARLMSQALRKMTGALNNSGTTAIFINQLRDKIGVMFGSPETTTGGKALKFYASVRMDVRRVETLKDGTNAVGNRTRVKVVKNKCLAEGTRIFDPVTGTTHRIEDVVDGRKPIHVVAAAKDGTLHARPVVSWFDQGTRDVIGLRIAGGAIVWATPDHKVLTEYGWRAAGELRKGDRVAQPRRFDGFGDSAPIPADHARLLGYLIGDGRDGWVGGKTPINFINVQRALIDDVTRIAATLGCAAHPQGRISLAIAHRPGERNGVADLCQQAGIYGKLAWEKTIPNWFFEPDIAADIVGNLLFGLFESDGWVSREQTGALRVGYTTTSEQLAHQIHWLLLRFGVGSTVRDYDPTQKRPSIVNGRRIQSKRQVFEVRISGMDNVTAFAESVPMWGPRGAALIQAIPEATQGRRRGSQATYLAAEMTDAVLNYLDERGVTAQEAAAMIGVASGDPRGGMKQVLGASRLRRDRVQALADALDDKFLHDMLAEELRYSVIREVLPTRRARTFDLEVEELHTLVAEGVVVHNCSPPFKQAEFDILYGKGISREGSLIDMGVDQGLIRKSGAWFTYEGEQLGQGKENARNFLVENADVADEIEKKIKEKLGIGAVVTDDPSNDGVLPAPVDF
CCHF vOTU inh – CCHFV vOTU protease inhibition; Pep-AMC fluorescence; inhibition, % at 11.5 µM; 370,000 compounds, 0.55% hits; AID 651958; note: 0% = vehicle wells with enzyme and 100% = no enzyme wells
Mtb betalactam – beta-lactam sensitization of Mtb H37Rv; M. tuberculosis H37Rv growth with meropenem, percent inhibition; inhibition, % at 25 µM; 330,000 compounds, 0.27% hits; AID 434955; call rule not given here;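 note: growth measured after seven days incubation then overnight dye step; 0% = bacteria only wells and 100% = bacteria with antibiotic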
Mtb FBA inh – Mtb fructose-bisphosphate aldolase inhibition. AID 588726. purified M. tuberculosis FBA, fluorescence read-out. 360,000 compounds, 2.3% hits. P9WQA3. inhibition, % at 1 µM; in the data active = inhibition above about 27%;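 note: 0% = vehicle and 100% = reference inhibitor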
The depositor's hits bear a star; i = inactive; ? = inconclusive; . = not tested or not shown; + = active, no number. Compounds with a hit are over-represented: about 4.2% of the library has one in this group of screens. Cut-off read from the data, not from the text of the source, unless noted: active = inhibition above about 30%; inactive = the rest.

SMILES	GDH-TPI counter	RecA intein inh	CCHF vOTU inh	Mtb betalactam	Mtb FBA inh
COc1ccc(-c2cc3ncnc(Cl)c3s2)cc1	16	3	-170	51	+
COc1ccc(/C=N/n2c(=O)[nH]c3c([nH]c4ccc(F)cc43)c2=O)cc1CN1CCCCC1	26	.	-24	-6	82*
COc1ccc(/C=N/Nc2ncc(C(F)(F)F)cc2Cl)cc1OC	41*	-5	3	-5	6
COc1ccc(CN(C(=S)Nc2ccccc2)C2CC(=O)N(c3ccc(F)cc3)C2=O)cc1 (configuration not stated)	8	0	5	-2	3
CCC(CC)c1nn2c(N)c(/C=C3\C=Nc4ccccc43)c(=O)nc2s1	19	-17	0	-12	+
CCCCN1CCS(=O)(=O)N(Cc2cn(Cc3cccc(Cl)c3)nn2)C(C(=O)OC)C1 (configuration not stated)	.	.	-3	.	.
CN(C)c1ccc(/C=N/NC(=O)c2ccccc2)cc1	20	0	16	4	0
O=C(NCc1cccs1)C1CCN(S(=O)(=O)c2cccc3ccccc23)CC1	.	.	0	.	.
CC(C)(C)c1ccc(-c2nnc(SCC(=O)Nc3ccc(S(=O)(=O)Nc4nccs4)cc3)n2Cc2ccco2)cc1	.	.	15	.	.
COc1ccc(C(=O)N/C(=C\c2cccs2)c2nc3ccccc3[nH]2)cc1OC	49*	3	20	?	4
CCCCNC(=O)NS(=O)(=O)c1ccc(NC(=O)CSc2ncnc3scc(-c4ccc(C)cc4)c23)cc1	.	.	17	.	.
COc1cccc(Cn2c3ccc(NC(=O)CCc4ccc(F)cc4)cc3c(=O)n2C)c1	4	.	-39	.	151*
O=C(NCc1ccccc1)[C@H]1CCCN1C(=O)[C@H]1CCCN1C(=O)c1cccc(F)c1	.	.	-3	.	.
Cc1ccc(-c2cc(C(=O)N(C)CC(=O)Nc3ccccc3Br)c3ccccc3n2)o1	11	-5	-129	-6	120*
O=C(N[C@H](c1cccc(Br)c1)[C@@H]1CCCC=C1c1ccccc1)C(F)(F)F	.	.	-1	.	.
Cc1ccc2c(c1)C1CS(=O)(=O)N(Cc3ccccc3)CN1C2 (configuration not stated)	.	.	1	.	.
COC1=C[C@H](C(=O)NCc2ccccn2)[C@@]2(C)Cc3ccccc3[C@H]2CC1=O	.	.	0	.	.
COCCn1c(=NC(=O)c2ccc(S(=O)(=O)N3CCOCC3)cc2)sc2cc(S(N)(=O)=O)ccc21	33*	-3	22	-9	0
Cn1cncc1C#Cc1ccc2cc(C(C)(C)O)oc(=O)c2c1	31*	.	14	-6	14
O=c1[nH]c(=S)c2ncn(-c3ccccc3)c2[nH]1	31*	-1	8	-6	2
CN1OC[C@@H]2CN(C(=O)C3CCCCC3)[C@H](c3ccc(N4CCCCC4)cc3)C[C@@H]21	.	.	-2	.	.
COc1cc(C=NNC(=O)C(=O)Nc2cccc(Cl)c2)cc(OC)c1O	39*	.	19	.	-4
N=c1c(C(=O)NCc2ccc(F)cc2)cc2c(=O)n3ccccc3nc2n1Cc1ccco1	7	-79	-15	95	38*
Cc1c(Cl)c(=O)oc2cc(OC(C)C)ccc12	25	-4	-182	-3	+
CCOC(=O)c1ccc(NC(=O)c2nc(S(=O)(=O)Cc3ccccc3)ncc2Cl)cc1	-4	27	5	3	4
SMILES	GDH-TPI counter	RecA intein inh	CCHF vOTU inh	Mtb betalactam	Mtb FBA inh
COc1ccc2cc3cc(C(=O)NCCN4CCN(c5ccccc5F)CC4)oc3nc2c1	34*	2	-89	89	+
Cc1oc2c(c(C)cc3oc(=O)c(CC(=O)NCC(=O)NCC(=O)NCC(C)O)c(C)c32)c1C (configuration not stated)	-1	-7	-23	2	24
C#CC1(O)CCC2C3CCC4=CC(=O)CCC4=C3C=CC21C (configuration not stated)	42*	.	-2	.	14
O=C(N/N=C/C=N/NC(=O)c1ccco1)c1ccco1	54*	0	7	-4	-1
Cc1cc(-c2n[nH]c(=S)n2N=Cc2ccc(O)cc2)n[nH]1	.	.	6	.	.
COc1ccc(-c2cc3ccc(O)cc3oc2=O)cc1	27	i	-385	?	+
CC(=O)Nc1ccc2c(O)cc(S(=O)(=O)O)cc2c1	11	.	12	.	2
CC1(C)C=C(c2ccc(C=O)s2)CC(C)(C)N1C=O	32*	2	8	-6	7
Nc1c(Cl)ncnc1N/N=C/c1ccc(O)cc1	42*	-3	2	-2	2
CCOC(=O)c1ccccc1NS(=O)(=O)c1ccc(C)cc1	-5	-2	1	-5	0
Cc1cc(=O)[nH]c(N/N=C/c2ccc(Br)s2)n1	42*	-4	11	85	-4
CCCCCCSc1cc(-c2nc3cc(C)ccn3c2NCCCC)ccc1OC	15	3	8	-3	12
C#CCN(Cc1ccco1)C(=O)c1nnc2c3ccccc3n(S(=O)(=O)c3ccccc3)c2n1	.	.	-2	.	.
Cn1c(-c2ccc(C=O)s2)nc2ccccc21	21	-118	-25	25	19
O=C1NC(=O)C(=Cc2ccccc2OCCOc2ccc([N+](=O)[O-])cc2)C(=O)N1	15	.	.	.	-2
O=C(CN1CCN(CCN2C(=O)c3cccc4cccc(c34)C2=O)CC1)c1ccc(F)cc1	15	1	5	91	3
COc1nc(OC)nc(N2CCC(C(=O)NCc3ccccc3OC)CC2)n1	.	.	18	.	.
CN1/C(=C/C(=O)C2CCC2)Sc2ccccc21	68*	-2	8	3	2
COc1ccc(/C=C2\SC(N)=NC2=O)cc1Br	31*	3	18	7	-7
OC[C@@H]1CC[C@@H]2O[C@H](CCc3ccc(-c4ccc(F)cc4)cc3)[C@H](n3cc(C4CC4)nn3)C[C@@H]2O1	.	.	5	.	.
CCN(/N=C/c1ccc(Cl)cc1)c1cc(=O)n(C)c(=O)[nH]1	51*	3	9	-2	0
CCOC(=O)CC1COCCN1C(=O)c1ccc2oc(Cc3ccccc3)nc2c1 (configuration not stated)	-6	0	-5	-1	1
COc1ccc(CN2C(=O)COc3ccccc3C2c2nnnn2C2CCCCC2)cc1 (configuration not stated)	.	.	1	.	.
C=CCn1c(Cc2cccs2)nnc1SCC(=O)Nc1ccc2c(c1)OCO2	.	.	-7	.	.
Cc1ccc(C)c(-n2c(C)cc(/C=N/NC(=O)c3c(C)nc4cc(C)ccn34)c2C)c1	39*	2	2	-10	2
SMILES	GDH-TPI counter	RecA intein inh	CCHF vOTU inh	Mtb betalactam	Mtb FBA inh
Cc1cc(N/C=C\c2nnnn2-c2ccccc2)no1	1	1	-5	2	-3
N#CCC[C@@H]1CC[C@]2(CCCN(S(=O)(=O)C3CCCCC3)C2)O1	.	.	-2	.	.
Cc1ccc(-c2nn(-c3ccccc3)cc2C(=O)O)o1	.	-3	.	3	.
CO[C@@H]1[C@H](O)CC[C@]2(O)CN(c3ccccc3)[C@](C)([C@H](O)CC=C(C)C)[C@@H]12	.	.	3	.	.
NS(=O)(=O)c1ccc(NC=C2C(=O)OC3(CCCCC3)OC2=O)cc1	32*	-1	-2	7	-1
CCOC(=O)CN1N=C(c2ccc(C)cc2)CCC1=O	2	1	-12	-4	0
NS(=O)(=O)c1ccc(N2N=C(c3ccc(Br)cc3)CC2c2ccc(F)cc2)cc1 (configuration not stated)	28	-86	-84	97	+
